# Compounds with a hit are over-represented: about 19% of the library has one in this group of screens.
# HT1080NT lethal: qHTS for induction of synthetic lethality in tumor cells producing 2HG: qHTS for the HT-1080-NT fibrosarcoma cell line. HT-1080-NT fibrosarcoma viability, CellTiter-Glo ATP luminescence, 48 h. Potency, µM (doses to about 46.1 µM), inactives show at the highest dose activity, negative = less viability, hits mostly cytotoxic. 360,000 tested, 1.6% active. AID 686970, 2013;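 further: NT is the 2HG producing partner of a matched IDH1 knockdown line; 0% = DMSO-treated cells and -100% = media-only wells without cells; nearly all actives have a fitted effect of over 55% in size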
#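 HT-1080-NT; 750 cells/well; 5% FBS RPMI; 48 h compound, 37 degrees C; CellTiter-Glo luminescence; curve fitting and curve-class assignment.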
# KB-V1 cytotox: qHTS assay for MDR1-selective chemotherapeutics: Primary screen using the drug-selected MDR subline cells KB-V1; KB-V1 MDR cells viability, CellTiter-Glo, 72 h; Potency, µM (doses to about 46.1 µM), hits mostly cytotoxic; 400,000 tested, 3.4% active; further: nearly all actives have a fitted effect of over 60% in size
#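 qHTS viability screen in drug-selected KB-V1 MDR cells: 72 h compound treatment at 37 degrees C, ATP luminescence end point.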
# HT1080 IDH1KD tx: qHTS for induction of synthetic lethality in tumor cells producing 2HG: qHTS for the HT-1080-IDH1KD cell line; AID 686971, 2013; 360,000 tested, 2% active; Potency, µM (highest dose often 46.1 µM), inactives show at the highest dose activity, negative = toxicity, hits mostly cytotoxic; HT-1080 IDH1 knockdown viability, ATP luminescence, 48 h;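 further: 0% = DMSO wells and -100% = cell-free medium wells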
#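 In this qHTS, HT-1080 cells depleted of IDH1 are exposed for 48 h at 37 °C to compound titrations. Toxicity is scored from CellTiter-Glo luminescence, with DMSO as full viability and medium alone as none.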
# DT40 TDP1 CPT: qHTS for Inhibitors of human tyrosyl-DNA phosphodiesterase 1 (TDP1): qHTS in cells in presence of CPT; chicken DT40 Tdp1-/-;hTDP1 cells + 20 nM CPT, ATP luminescence, 48 h; Potency, µM (titrated, usually from 46.2 µM), inactives show at the highest dose activity change, negative = growth inhibition, most hits filed as inhibitors; 420,000 tested, 12% active; further: nearly all actives have a fitted effect of over 55% in size
#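 Chicken DT40 Tdp1-/- cells complemented with human TDP1, 400 cells/well, exposed to compounds plus 20 nM camptothecin for at least 48 h at 37 C; viability read as ATP content by CellTiter-Glo luminescence.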
# KB-3-1 tox: qHTS assay for MDR1-selective chemotherapeutics: Primary screen using the parental adenocarcinoma cell KB-3-1; 400,000 tested, 1.4% active; KB-3-1 viability, CellTiter-Glo ATP luminescence, 72 h; Potency, µM (top dose mostly 46.1 µM), usual class: cytotoxic; AID 1347075, 2019; further: nearly all actives have a fitted effect of over 60% in size
#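 Cytotoxicity in the drug-sensitive parental line KB-3-1 was scored as loss of CellTiter-Glo luminescence following 72 h incubation with compound. Values come from curve fitting of normalized concentration-response data.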
# TDP1 cell noCPT: qHTS for Inhibitors of human tyrosyl-DNA phosphodiesterase 1 (TDP1): qHTS in cells in absence of CPT; Potency, µM (top dose mostly 46.2 µM), for inactives: top-dose activity change, negative = growth inhibition, hits mostly inhibitors; AID 686978, 2013; DT40 Tdp1-/- hTDP1 cells, no CPT, ATP luminescence, 48 h; 420,000 tested, 15% active; further: nearly all actives have a fitted effect of over 55% in size
#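 No-CPT arm: Tdp1-/-;hTDP1 DT40 cells (400/well) plus compounds, incubated ≥48 hr at 37 °C. Readout CellTiter-Glo luminescence.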
# The depositor's hits bear a star; i = inactive; ? = inconclusive; / = not tested or not shown; [ ] = another dose, or the depositor's remark. The call rests on the fitted dose curve; in most records, active means well fitted curve in the direction sought with a large enough effect; inconclusive means small, poorly fitted or top-dose-only effect, or another doubt; inactive means no such curve, though single readings can be large; an effect the other way counts as inactive or inconclusive. Unless noted, on the % scale 0 is the no-effect control and ±100 the full control effect; potency means the concentration at half of the fitted maximal effect.
SMILES,HT1080NT lethal,KB-V1 cytotox,HT1080 IDH1KD tx,DT40 TDP1 CPT,KB-3-1 tox,TDP1 cell noCPT
C=CCOc1ccc(C2C(C#N)=C(N)N(Nc3ccccc3)C3=C2C(=O)CCC3)cc1OC (stereo not given),?,i,?,?,?,16µM*
COc1ccc(C(=O)Nc2ccc3oc(-c4cccnc4)nc3c2)cc1,/,?,/,-29%,i,?
O=C(N[C@@H]1c2ccccc2C2(CCN(C(=O)c3cc4ccccc4oc3=O)CC2)[C@H]1O)c1cccnc1,/,/,/,-1%,/,-6%
CC1Cc2ccccc2N1C(=O)CCn1cccn1 (stereo not given),5%,i,2%,-3%,i,?
O=C(Nc1nc2n(n1)C(c1ccc(F)cc1)C=C(c1ccc(Cl)cc1)N2)c1ccc([N+](=O)[O-])cc1 (stereo not given),/,i,/,5.8µM*,?,5.2µM*
Cc1ccc(CCN2C(=O)c3ccccc3C2C(=O)NCc2cccnc2)cc1 (stereo not given),11%,?,5%,1%,i,-4%
O=C(Nc1cccc(NC(=O)c2cncc(Br)c2)c1)c1cncc(Br)c1,?,?,?,12µM*,i,4.6µM*
Cc1ccc(Cl)cc1NC(=O)CON=C(N)c1ccccc1,-6%,i,-1%,-19%,i,-15%
Cc1ccc(NC(=O)CSc2nc(=O)n(CCCN3CCOCC3)c3c2CCCC3)c(C)c1,4%,i,0%,5%,i,-7%
C[C@H]1CCC[C@]2(O[C@H](CCO)C[C@@H](O)[C@@H]2O)O1,8%,?,-1%,-10%,i,1%
Cc1ccc(NC(=O)/C(=C\c2ccc([N+](=O)[O-])cc2)NC(=O)c2ccccc2)cc1,-13%,i,-3%,?,i,?
COc1c(C)cc(C(=O)C2CCCN(C(=O)C3=C(C)OCCO3)C2)cc1C (stereo not given),0%,21µM*,1%,?,i,?
Nn1cc(-c2ccccc2)nc1SCC(=O)NCC(F)(F)F,-1%,i,3%,-15%,i,13%
O=[N+]([O-])c1ccc(N/N=C\c2ccccc2OCc2ccccc2)cc1,-20%,i,-4%,?,i,?
N#Cc1ccc(-c2nc3c4ccccc4ccn3c2CC2CCCCC2)cc1,2%,i,11%,-19%,i,-27%
O=c1c2ccccc2nnn1CSc1nnc(-c2cccs2)n1Cc1ccccc1,-29%,?,?,29µM*,?,23µM*
CCNC(=O)C1CCCN(C(=O)c2cc(C)oc2C)CC1 (stereo not given),25%,i,19%,-1%,i,-21%
Cc1nc(-c2ccccc2)nc2[nH]ccc(=O)c12,25%,9.2µM*,11%,13%,?,-5%
CCOc1ccc2c(c1)c(=O)c(S(=O)(=O)c1ccccc1)cn2CC(=O)Nc1ccccc1OC,/,?,/,5%,i,-31%
COc1ccc(CNC(=O)c2cnn(-c3nccc(-c4ccco4)n3)c2C)cc1OC,/,/,/,11%[9.04 µM],/,-15%
Cc1cc(C)nc(NS(=O)(=O)c2ccc(N=Cc3c(C)[nH]n(-c4ccccc4)c3=O)cc2)n1,0%,i,-12%,21µM*,i,?

# Bioassay records from PubChem.
